Bioassay records (PubChem BioAssay)
BAZ2B inh – inhibitors of human BAZ2B bromodomain; Q9UIF8; AlphaScreen BAZ2B-H3K14Ac peptide displacement; Potency, µM (highest dose often 114 µM), without a hit: top-dose activity change, negative = inhibition, most hits filed as inhibitors; 4.4% of 360,000 active; note: potency is the fitted concentration of half-maximal effect; % is set by controls: 0 for no effect and ±100 for the full control effect; nearly all actives have a fitted effect of over 60% in size
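AlphaScreen displacement of biotin-H3(5-23)K14Ac peptide (50 nM final) from BAZ2B (50 nM final) in PBS pH 7.4, 0.01% Tween-20; complex preformed 30 min RT, then compounds (top 110 uM) 30 min RT, beads 20 min dark.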
JMJD2A Tudor – inhibitors of human JMJD2A Tudor domain; Potency, µM (highest dose often 114 µM), without a hit: at the top dose activity change, negative = inhibition, actives largely listed as inhibitors; 4.4% of 390,000 active; AlphaScreen JMJD2A-Tudor / H3K4me3 peptide binding; O75164; note: potency is the fitted concentration of half-maximal effect; % is set by controls: 0 for no effect and ±100 for the full control effect; nearly all actives have a fitted effect of over 50% in size
PLK1 PBD inh – blocks phosphopeptide binding to human PLK1 polo-box domain; P53350; Plk1 PBD binding of FITC phosphopeptide, fluorescence polarization; Potency, µM, inactives show max response, negative = inhibition, usual class: inhibitors; 2.8% of 360,000 active; AID 720504; note: potency is the fitted concentration of half-maximal effect; series mostly up to about 57 µM; % is set by controls: 0 for no effect and ±100 for the full control effect; nearly all actives have a fitted effect of over 65% in size
HP1b chromo inh – inhibitors of HP1-beta chromodomain binding to methylated histone tails. AlphaScreen HP1-beta / biotin-H3K9me3 peptide binding. Potency, µM (titrated, usually from 114 µM), without a hit: at the top dose activity change, negative = inhibition, most hits filed as inhibitors. 0.56% of 390,000 active; note: potency is the fitted concentration of half-maximal effect; nearly all actives have a fitted effect of over 70% in size
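HP1-beta protein (50 nM final) preincubated 30 min at room temperature with biotinylated H3(1-18)K9me3 peptide (50 nM) in PBS pH 7.4, 0.01% Tween-20, then compound added for 30 min. AlphaScreen streptavidin donor/nickel chelate acceptor beads (10 ug/mL final), 30 min dark, luminescence read.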
PI5P4K alpha inh – PI5P4K alpha (human) kinase inhibition. P48426. PI5P4Kalpha enzyme, ADP-Glo luminescence, 60 min; hits give low values. max response, %. 1.2% of 330,000 active. AID 652105; active = max response of -50% or lower; inconclusive = between -30% and -50%; inactive = -30% or higher; note: value at the top dose of about 77 µM; % is set by controls: 0 for no effect and ±100 for the full control effect
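Human PI5P4Kalpha with substrate in 0.038 M HEPES pH 7.4, 0.28 mM EGTA, 0.1% CHAPS, 5% DMSO; reaction started with 5 microM ATP (final), 60 min at room temperature. ADP formed read by ADP-Glo luminescence.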
G9a block – blocks human histone lysine methyltransferase G9a. 8.8% of 350,000 active. AID 504332. G9a H3K9 monomethylation, AlphaScreen, 2 h. Potency, µM (titrated, usually from 102 µM), for the others: top-dose activity, negative = inhibition, hits mostly inhibitors. Q96KQ7; note: potency is the fitted concentration of half-maximal effect; % is set by controls: 0 for no effect and ±100 for the full control effect; nearly all actives have a fitted effect of over 75% in size
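Methyltransferase reactions run at room temperature for 2 h (20 nM enzyme, 500 nM biotin-H3K9 peptide, 20 uM SAM) after a 15 min compound preincubation; product detected by AlphaScreen beads and anti-H3K9me1 antibody.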
The depositor's hits bear a star; ? = inconclusive; nt = no result shown; [ ] = remark or other dose. A selection: hits, their analogues and other compounds. The true share with any hit is near 12%. Unless noted, calls come from the whole dose curve; as a rule, active = well fitted curve in the direction sought with a large enough effect; inconclusive = small, poorly fitted or top-dose-only effect, or another doubt; inactive = no such curve, though single readings can be large; an effect the other way counts as inactive or inconclusive.

SMILES	BAZ2B inh	JMJD2A Tudor	PLK1 PBD inh	HP1b chromo inh	PI5P4K alpha inh	G9a block
O=C(O)c1ccc2c(c1)C(=O)N(Cc1ccccc1)C2=O	4%	?	-7%	27%	-73*	-15%[59 µM]
CCN(CC)CCNC(=O)c1cc2c(=O)n(C)c3cc(Cl)ccc3c2s1	nt	-9%	nt	19%	nt	-14%[59 µM]
O=C(NCc1ccco1)C1CCN(C(=O)N2CCOc3ccc(Cl)cc32)CC1	-32%	-20%	nt	44%	nt	-32%[59 µM]
COc1ccc(C(Nc2cc(C)ccn2)c2ccc3ccc(C)nc3c2O)cc1 (stereo unspecified)	-25%	?	15µM*	-13%	-15	4µM*
O=C(N[C@@H](Cc1ccccc1)C(=O)OCc1ccccc1)c1nc[nH]c1C(=O)N1CCNCC1	nt	50µM*	2%	3%	0	nt
O=C(Nc1ccc2oc(=O)ccc2c1)c1ccc(-c2ccccc2[N+](=O)[O-])o1	-21%	-31%	4%	8%	11	-25%
COc1ccc(NC(=O)c2c(-c3ccc(C)cc3)nnc3ccccc23)c(OC)c1	?	-32%	nt	0%	nt	-10%[59 µM]
Cc1[nH]n(-c2ncc(-c3ccccc3)s2)c(=O)c1C(c1ccc(Br)cc1)C(C#N)C#N (stereo unspecified)	35µM*	50µM*	2.7µM*	40µM*	-70*	?
Cc1csc2nc(COC(=O)CNC(=O)c3ccc(F)cc3)cc(=O)n12	0%	-15%	nt	-8%	nt	18%[59 µM]
Cc1cccc(-c2cc(NC=O)c3ncc(-c4cccc(C(=O)N(C)C)c4)n3c2)c1	nt	nt	-29%	nt	?	nt
Fc1ccc(-[n+]2nc(Nc3ccccc3)sc2-c2ccc(OCc3ccccc3)cc2)cc1	?	89µM*	-9%	12%	-15	nt
O=c1cc(-c2ccc(Cl)cc2)oc(=O)[nH]1	-3%	-13%	-10%	32%	-3	33%[59 µM]
CC(=O)NC(=S)Nc1ccccc1N1CCCCC1	-27%	-8%	-23%	26%[57 µM]	1	50µM*
COc1ccc(S(=O)(=O)N2CCN(Cc3ccc4c(c3)OCO4)CC2)c2ccccc12	10%	-30%	-7%	39%	4	50µM*
CCOc1ccccc1C=NN1CCCCCC1	nt	45µM*	3%	?	-2	nt
COc1ccc2cc[nH]c2c1	?	?	21µM*	-23%	0	25%[59 µM]
CCOC(=O)c1ccc(NC(=O)c2c(NCc3cc(OC)ccc3OC)sc3c2CCC3)cc1	-13%	-20%	nt	29%	nt	5µM*
Cc1ncc(CO)c2c1Oc1nc(-c3ccccc3)nc(SCC(=O)N3CCCCC3)c1C2	-23%	?	-30%	-4%	-8	40µM*
CC1=C(c2ccccc2)SC2=NCCN21	8%	-14%	-12%	32%	0	?
COCCN1C(=O)/C(=C/c2ccc(OCc3ccc(C(=O)O)cc3)c(OC)c2)SC1=Nc1ccccc1	56µM*	?	?	-22%	-2	50µM*
CCN(CC(=O)Nc1cccc(C(C)=O)c1)S(=O)(=O)c1ccc(OC)cc1	10%	-7%	-3%	16%	7	-12%[59 µM]
CCCCn1c(NC(=O)c2ccc(Br)o2)c(S(=O)(=O)c2ccccc2)c2nc3ccccc3nc21	-2%	-59%	25µM*	27%	nt	10%[12.7 µM]
COc1ccc(C2=NC(C)(C)N(CC(=O)Nc3ccc(F)c(F)c3)C2=O)cc1	0%	-10%	nt	33%	nt	-1%[59 µM]
Cc1cc(=O)[nH]c(SCc2nnc(-c3ccccc3)o2)n1	2%	-4%	-8%	31%	-18	7.9µM*
CC1(C)C(c2ccccc2)=[N+]([O-])C2(CCCCC2=O)N1O (stereo unspecified)	3%	-3%	-4%	31%	11	7.9µM*
O=C(c1ccccc1)c1cc2ccccc2oc1=O	0%	-15%	0%	26%	8	11%
COc1ccc(OC)c(CNc2ncc(-c3cccc([N+](=O)[O-])c3)n2C)c1	50µM*	45µM*	0%	14µM*	-1	28µM*
COC(=O)N/N=C/c1cn(Cc2ccccc2F)c2ccccc12	?	-23%	-4%	11%	2	-4%[12.7 µM]
OCc1nc2ccccc2n1CCCCOc1ccccc1	nt	-21%	-9%	3%	-1	nt
CCN1C(=O)[C@H]2[C@@H](c3ccc(C(F)(F)F)cc3)N[C@]3(CCCN(Cc4ccc(C(F)(F)F)cc4)C3=O)[C@H]2C1=O	nt	nt	-10%	nt	-9	nt
